These results are taken from ChEMBL document CHEMBL4888484, “Replenishing the malaria drug discovery pipeline: Screening and hit evaluation of the MMV Hit Generation Library 1 (HGL1) against asexual blood stage Plasmodium falciparum ,using a nano luciferase reporter read-out” (2022).

As usually defined, the % Inhibition is the relative decrease from the control value, in per cent.

The campaign covered roughly 150,000 compounds. About 540 (0.36%) showed an effect of 50% or more. This is one part of a sample in which strong results are shown more often than they occur.

The assay deals with Plasmodium falciparum. The experiment in a line: Primary screen in NF54 nanoGlo assay, in single point, at 2uM, 72h; a lower Z score goes with more inhibition. The format is functional, Erythrocyte. Conditions: timepoint 72 hour.
For `COc1ccnc(C(=O)N(Cc2cnn(C)c2)C(C)C)c1`, the “% Inhibition” value is -10% and the Z score came out at 1.37.

In the case of `COC1CCCC1NC(=O)Nc1ncc(Br)cc1C` (stereo not given), the “% Inhibition” value came out at 74% and the Z score is given as -9.34.

As for `O=C(N/C(=N\c1ccc(F)cc1)N1CCN(Cc2cccc(F)c2)CC1)c1ccccc1`, the “% Inhibition” value is 2% and the Z score was -0.32.

Consider `O=C(NCCc1ccc(Cl)cc1)c1ccc(Cn2c(=O)[nH]c3ccccc3c2=O)cc1`, for which the “% Inhibition” value is recorded as -9% and the Z score was determined as 1.68.

As for `O=C(CNC(=O)c1ccc(C(F)(F)F)cc1)Nc1cnc2c(c1)COCC2`, the “% Inhibition” value was 34% and the Z score is -4.64.

Consider `CCOc1ccc2ccccc2c1C(=O)Nc1cc(C)nn1-c1nc2c(c(=O)[nH]1)CCC2`, for which the “% Inhibition” value came out at 92% and the Z score is -17.

Take `COc1ccccc1C(=O)C(=O)NC1CC(C)(C)NC(C)(C)C1`: the “% Inhibition” value stood at -6% and the Z score is 0.73.

Regarding `O=C(Nc1onc2c1CCC2)c1cccc2ccccc12`, the “% Inhibition” value is given as 20% and the Z score was determined as -2.27.

Turning to `COc1ccc2cc1Oc1cccc(c1)CO[C@H]1CCN(C(=O)CN3CCC(O)CC3)C[C@H]1NC(=O)CC2`, the “% Inhibition” value is given as -23% and the Z score came out at 2.88.

Regarding `CN(C)[C@H]1CCN(CC(=O)NC2(c3cc(F)ccc3F)CC2)C1`, the “% Inhibition” value is 8% and the Z score is recorded as -1.27.

Consider `Cc1cccc(-n2c(=O)[nH]c3nc(NCCN(C)C)ncc3c2=O)c1C`, for which the “% Inhibition” value turned out to be 50% and the Z score is recorded as -0.77.

With `O=C(c1cc(-c2ccco2)n[nH]1)N1CCC(N2CCC(Oc3ccccc3F)CC2)CC1`, the “% Inhibition” value was 59% and the Z score is recorded as -4.88.

`Cc1c(F)cccc1C(=O)N(C)Cc1cc(C2CC2)on1`: the “% Inhibition” value is listed as 1% and the Z score is given as -0.14.

As for `C[C@@H](C1CC1)N(C1CC1)S(=O)(=O)c1cccc2c1N=S=N2`, the “% Inhibition” value is on record as 38% and the Z score was determined as -0.53.

On to `CC(=O)N1CCC(N2CCC[C@H](C(=O)c3ccc4c5c(cccc35)CC4)C2)CC1`, for which the “% Inhibition” value was -11% and the Z score is on record as 1.6.

With `CN1C[C@]2(CCCN(Cc3ccc(OCC(=O)c4ccccc4)cc3)C2)CCC1=O`, the “% Inhibition” value was determined as -5% and the Z score was 0.67.

On to `CC(C)c1cc(NCCCn2ccnn2)nc(N)n1`, for which the “% Inhibition” value is listed as -5% and the Z score is recorded as 0.75.

Regarding `NC(=NCc1csc2ccccc12)N1CCN(c2nccs2)CC1`, the “% Inhibition” value is 5% and the Z score stood at -0.56.

Regarding `Cc1ccc(N2C[C@H](C(=O)O)[C@@H](C(C)C)C2)nn1`, the “% Inhibition” value is -13% and the Z score was 1.69.

In the case of `NC(=O)[C@@H]1CCCCN1C(=O)c1ccnc(-n2cccn2)c1`, the “% Inhibition” value is 12% and the Z score amounted to -1.33.

For `Cn1c(=O)c2c(-c3ccc(Br)cc3)n(-c3cccc4cccnc34)cc2n(C)c1=O`, the “% Inhibition” value is reported as -4% and the Z score is on record as 0.72.

As for `O=C(CCc1cccc(Cl)c1)N1CC[C@H](N2CCc3ccccc3C2)C1`, the “% Inhibition” value came out at -5% and the Z score is given as 0.72.

On to `CC(CC1OCC(C[N+]2(Cc3ccccc3)CCCCC2)O1)CC(C)(C)C` (stereo not given), for which the “% Inhibition” value is recorded as 60% and the Z score is on record as -5.21.

`CCC(CC)N(Cc1ccc2c(c1)OCO2)C(=O)Cc1cccnc1`: the “% Inhibition” value was 23% and the Z score was -2.95.

Consider `CCC(CC)n1nc(C(=O)NCC23CCCN2CCC3)cc1C`, for which the “% Inhibition” value is reported as -15% and the Z score was 2.13.

As for `Cc1c(C(=O)NC2CC2)cc(-c2ccccc2)n1C`, the “% Inhibition” value came to 55% and the Z score is on record as 0.53.

Take `O=C(Nc1cnccc1CO)c1csc(C2CCCCC2)c1`: the “% Inhibition” value came out at 0% and the Z score was 0.04.

`CCC(C(=O)Nc1ccc2c(c1)CN(CCc1ccccc1)C(=O)C(C)O2)c1ccccc1` (stereo not given): the “% Inhibition” value is reported as -7% and the Z score was 0.66.

`Cc1cc(F)ccc1C(=O)NCc1nnc(C)n1C1CC1`: the “% Inhibition” value is -2% and the Z score was 0.34.

Regarding `CCC1=C(c2ccc(C)cc2)S(=O)(=O)N=C1N1CCC(C(=O)NCCN2CCCC[C@@H]2C)CC1`, the “% Inhibition” value came out at 53% and the Z score is listed as -6.49.

In the case of `c1ccc2c(-c3cc4c(c(O[C@H]5CCOC5)c3)OCCNC4)csc2c1`, the “% Inhibition” value is -8% and the Z score worked out at 1.61.

As to `NC(=O)c1ncc(Br)cc1N1CCC[C@H](F)C1`, the “% Inhibition” value was -6% and the Z score is listed as 0.95.

For `CCCCn1c(NC(=O)c2ccccc2Cl)c(S(=O)(=O)c2ccccc2)c2nc3ccccc3nc21`, the “% Inhibition” value was determined as -7% and the Z score is given as 0.7.

With `O=C(CCc1ccc(Cl)c(C(F)(F)F)c1)N1CC[C@H](N2CCc3ccccc3C2)C1`, the “% Inhibition” value came to 50% and the Z score is given as -7.74.

As for `Nc1ccc(C2(c3ccc(N)cc3)c3ccccc3C(=O)c3ccccc32)cc1`, the “% Inhibition” value is 18% and the Z score was -2.61.

`Cc1[nH]ncc1CCCNCc1cccc(O)c1`: the “% Inhibition” value is reported as 39% and the Z score is given as -0.35.

As to `CN(C)c1nc(N[C@H]2CCS(=O)(=O)C2)ncc1F`, the “% Inhibition” value is -3% and the Z score was 0.33.

As for `CCc1noc(C2(n3cccn3)CC2)n1`, the “% Inhibition” value is on record as -8% and the Z score amounted to 0.8.

With `C[C@H](NCCn1cccn1)C(=O)N1CCCCC1`, the “% Inhibition” value is 3% and the Z score was -0.33.

Take `Cc1noc2ncnc(NC[C@](C)(O)c3cccc(F)c3)c12`: the “% Inhibition” value is reported as -7% and the Z score was 1.41.

With `CN1CCC(N(CCc2ccccc2)C(=O)c2cccc3cnccc23)CC1`, the “% Inhibition” value is reported as -4% and the Z score is on record as 0.65.

For the molecule `C[C@@H](C1CC1)N(CC(=O)Nc1ccc(F)cc1F)C1CC1`, the “% Inhibition” value was -12% and the Z score was 1.76.

As for `Cn1cncc1CC(=O)Nc1ccnc(NC(=O)OC(C)(C)C)c1`, the “% Inhibition” value is reported as 94% and the Z score was -14.52.

`Cc1ccc(-c2n[nH]c3c2cnc2ccc(C)cc23)cc1`: the “% Inhibition” value was -5% and the Z score worked out at 0.82.

`C#CCOCC(O)CN(Cc1c(-c2ccccc2)noc1N1CCC(C)CC1)CC1CCCO1` (stereo not given): the “% Inhibition” value was 59% and the Z score was 1.43.

`O=C(Nc1cc(F)cc(F)c1)N1CC[C@H](Cc2ccncc2)C1`: the “% Inhibition” value is -5% and the Z score is given as 0.93.

For the molecule `FC(F)(F)c1ccc(N2CCCN(Cc3nc4ccccc4o3)CC2)nc1`, the “% Inhibition” value worked out at -8% and the Z score was 0.8.

With `COc1cccc(C(=O)C[n+]2cc(-c3ccc(Br)cc3)n(C)c2N)c1`, the “% Inhibition” value is 35% and the Z score is recorded as -0.41.

For `OCCN(CCO)c1ccc2ccccc2c1`, the “% Inhibition” value is recorded as 7% and the Z score is on record as -0.86.

For the molecule `CCCCc1ccc(NCc2c[nH]c3ccccc23)cc1`, the “% Inhibition” value is reported as 1% and the Z score is recorded as -0.17.

Regarding `CCc1nn(C)cc1NC(=O)N1CCN(C(=O)c2ccc(F)cc2)CC1`, the “% Inhibition” value is 5% and the Z score was -0.74.

Regarding `Cc1ccc(C)c(Cn2c(C(=O)Nc3ccccc3)cc3cc(NC(=O)c4ccco4)ccc32)c1`, the “% Inhibition” value was 2% and the Z score came out at -0.19.

Take `Cc1c2c(=O)n(-c3nc4ccccc4s3)n(CC(=O)Nc3ccc(F)cc3)c2cc(=O)n1CCCN1CCOCC1`: the “% Inhibition” value worked out at -30% and the Z score is recorded as 3.47.

With `COc1ccc(Oc2cn[nH]c2-c2ccc(OCc3ccc(F)cc3)cc2O)cc1`, the “% Inhibition” value is given as 4% and the Z score was determined as -0.82.

For the molecule `Clc1ccc(-c2cn3c(nc4ccccc43)c(-c3ccccc3)n2)cc1`, the “% Inhibition” value was -43% and the Z score amounted to 5.09.
